Screens as filed in PubChem.
Compounds with a hit are over-represented: about 4.3% of the library has one in this group of screens.
SMARCA2 act: SMARCA2 function activation, primary screen; hit rate 1% among 370,000; activation, % at 9.1 µM; MG213 cells, MMTV-luciferase reporter, dexamethasone, overnight; AID 652017; in the data active = activation above about 7.8%
esBAF inh: inhibitors of esBAF chromatin remodeling in mouse ES cells; Bmi1-luciferase knock-in reporter, 24 h; 100% = twice the neutral-well signal; hit rate 2% among 350,000; reporter increase, % at 12.5 µM; AID 602393; in the data active = activation above about 40%; inconclusive = no clear call, values can overlap the other calls;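 note: a rise in the Bmi1 reporter signal indicates esBAF inhibition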
Wnt bcat act: activators of Wnt/beta-catenin signaling | activation, % at 9.35 µM | AID 743398 | hit rate 1.2% among 300,000 | Wnt/beta-catenin reporter cell assay, activator, plate reader; in the data active = activation above about 30%, passing the limit was not always enough; inconclusive = no clear call, values can overlap the other calls
MITF act: MITF TRPM1 promoter activation in melanoma cells; SK-MEL-5 TRPM1-promoter luciferase, 24 h; % of positive control, neutral wells = 0; activation, % at 12.5 µM; hit rate 0.75% among 300,000;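 active = mean activation of at least 80% with every replicate also reaching 80%; inconclusive = mean reaches 80% but some replicate falls short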
HSF-1 act: increases HSF-1 driven luciferase reporter signal. NIH3T3-HGL HSF-1 luciferase reporter, MG132, 8 h; 100% = twice DMSO control signal. activation, % at 9 µM. hit rate 1.7% among 300,000;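 active = mean replicate activation of at least 50% with a set share of replicates each reaching 50%; inconclusive = only one of those two conditions met; inactive = mean below 50% and too few replicates reaching it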
HSF1 inhib: HSF1 inhibition. NIH3T3-HGL HSE-luciferase, MG132-induced, luminescence 8 h; stronger effect = lower value. activity change, negative = inhibition, % at 7.5 µM (by protocol). hit rate 0.77% among 300,000;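 active = more than half of replicate wells show activity change below -50%, luminescence cut by over half; inconclusive = some wells, but at most half, below -50%; inactive = no replicate well below -50%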;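 note: luciferase reports HSF-1 transcriptional activity via heat shock element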
Numbers stand for hits; – = inactive; ? = inconclusive; · = no result given.

SMILES	SMARCA2 act	esBAF inh	Wnt bcat act	MITF act	HSF-1 act	HSF1 inhib
COc1ccc(C(=O)c2c[nH]c(C(=O)NCCCn3ccnc3)c2)cc1	–	–	40	–	–	–
Cc1cc(NCc2ccccn2)n2nc(C)c(-c3ccc(Cl)cc3)c2n1	–	–	–	–	·	·
Cc1ccc(C(=O)Nc2cccc(C(=O)O)c2)cc1	–	·	·	·	–	-72
COc1cc(-c2ccc3c(=O)c4ccccc4sc3c2)cc(OC)c1OC	–	47.2	–	–	·	·
C/C(CC(=O)Nc1ccc(Cl)c(Cl)c1)=N\NC(=O)C(=O)N1CCCCC1	–	–	–	–	54	–
Cc1nc([N+](=O)[O-])c(Br)n1CC(=O)c1ccc(Br)cc1	–	–	–	·	122.8	–
COC(=O)c1ccc(/C=C/c2ccc3cccc(OC)c3n2)cc1	–	·	–	–	–	–
O=C(COc1ccc(C(=O)NCc2cccnc2)cc1)Nc1cccc(C(F)(F)F)c1	–	–	–	–	–	–
Cc1ccc(NC(=O)Nc2ccccc2C(=O)NCc2ccccc2)cc1	–	51	·	–	–	–
CC(C)NC(=O)N(C)C[C@H]1OCCCC[C@H](C)Oc2ccc(NC(=O)NC3CCCCC3)cc2C(=O)N([C@@H](C)CO)C[C@H]1C	·	–	·	·	·	·
C[C@H](O)C#Cc1cnc2c(c1)C(=O)N([C@H](C)CO)C[C@@H](C)[C@@H](CN(C)C(=O)Nc1ccc(F)cc1)O2	·	–	·	·	·	·
Cc1cc(NC(=O)c2ccc3[nH]c(C)c(C)c3c2)ccn1	–	–	–	–	–	–
CCCNC(=O)Nc1ccc2c(c1)C(=O)N(C)C[C@H](OC)[C@H](C)CN(Cc1ccccc1)[C@H](C)CO2	·	–	·	·	·	·
O=C(NNC(=O)c1cccc2ccccc12)c1ccc(Cl)cc1Cl	–	61.3	–	–	·	·
COC(=O)c1c(C)[nH]c(C(=O)OCC(=O)c2ccc(C)s2)c1C	–	·	–	89	·	·
C[C@H](CO)N1C[C@H](C)[C@H](CN(C)S(C)(=O)=O)OCCCC[C@H](C)Oc2ccc(NC(=O)NC3CCCCC3)cc2C1=O	·	–	·	·	·	·
CCOc1ccc(-n2c(=S)sc3c(=O)[nH]c(SCC(=O)NC(C)CC)nc32)cc1 (stereo not given)	–	·	–	–	72.4	–
Cc1ccc(C)c(S(=O)(=O)N2CCCCC2CCNC(=O)C(=O)NCCc2ccco2)c1 (stereo not given)	–	–	–	–	54	–
CC1CC(=O)N(c2ccc(NCCc3ccccc3)c([N+](=O)[O-])c2)C1=O (stereo not given)	–	–	–	–	–	–
O=C(CCS(=O)(=O)Cc1ccccc1)Nc1ncc([N+](=O)[O-])s1	–	42	–	–	–	–
O=c1[nH]c(CSc2ccccn2)nc2ccccc12	–	·	31	–	75	–
Cc1cccc(C)c1NC(=O)c1c(O)c2ccccc2[nH]c1=O	–	–	–	–	–	–
C[C@@H]1CN([C@@H](C)CO)C(=O)Cc2cc(NC(=O)Nc3ccc(F)cc3)ccc2O[C@H]1CN(C)C(=O)Nc1ccccc1	·	–	·	·	·	·
CCS(=O)(=O)c1ccc2oc(Nc3ccc(OC)c(OC)c3)nc2c1	–	–	–	–	–	–
COc1ccc(CCNC(=O)CN(c2ccc(OC)c(OC)c2)S(C)(=O)=O)cc1OC	–	–	–	·	–	-66
SMILES	SMARCA2 act	esBAF inh	Wnt bcat act	MITF act	HSF-1 act	HSF1 inhib
C=C(C)C1CC=C(C)/C(=N/NC(=O)c2cccs2)C1 (stereo not given)	–	43	–	98	80	–
COc1ccccc1OCCNC(=O)c1ccc2c(c1)OCCO2	–	–	52	–	–	–
CCOC(=O)c1cc2nc(-c3ccccc3)cc(C)n2n1	–	–	–	·	–	–
CC(=O)N(C1=C(O)c2ccccc2C(=O)C1=O)C1CCCCC1	–	–	–	–	–	–
C[C@@H]1CN([C@H](C)CO)S(=O)(=O)c2ccc(/C=C/c3ccccc3)cc2O[C@H]1CN(C)C(=O)Nc1cc(F)ccc1F	·	–	·	·	·	·
O=C(Nc1ccc(C(F)(F)F)cc1)c1ccccc1Br	–	54.7	–	–	–	–
CN1C(=O)c2cc(NC(=O)Cc3cccs3)ccc2OC[C@H]2O[C@@H](CC(=O)NCC3CCCCC3)CC[C@H]21	·	–	·	·	·	·
Cc1ccc(OC(=O)c2ccc3nc(C)sc3c2)cc1	–	·	–	·	–	-61.8
O=C(Nc1ccc2c(c1)OCO2)N[C@H]1CC[C@@H](CCNC(=O)C2CCOCC2)O[C@H]1CO	·	–	·	·	·	·
O=C(/C=C\Nc1cccc(F)c1)c1cccs1	–	·	·	–	–	–
Cc1nc2cc(C(=O)O)ccc2s1	–	73.2	·	–	–	–
